PMC4336329 (PLoS ONE, 2015)
Screen size: about 310,000 compounds; about 14,000 (4.5%) showed an effect of 50% or more. Effects have a minus sign here. Only a selection was taken, and strong results are over-represented in it overall.

molecular target: human ether-à-go-go-related gene (hERG) potassium channel (human, UniProt Q12809); test: primary screen, population patch clamp on CHO cells stably expressing hERG; higher = less effect of the substance
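Also: peak tail current of the secondary pulse compared with the same well before compound.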

Chain of human ether-à-go-go-related gene (hERG) potassium channel (Q12809 whole entry, looked up): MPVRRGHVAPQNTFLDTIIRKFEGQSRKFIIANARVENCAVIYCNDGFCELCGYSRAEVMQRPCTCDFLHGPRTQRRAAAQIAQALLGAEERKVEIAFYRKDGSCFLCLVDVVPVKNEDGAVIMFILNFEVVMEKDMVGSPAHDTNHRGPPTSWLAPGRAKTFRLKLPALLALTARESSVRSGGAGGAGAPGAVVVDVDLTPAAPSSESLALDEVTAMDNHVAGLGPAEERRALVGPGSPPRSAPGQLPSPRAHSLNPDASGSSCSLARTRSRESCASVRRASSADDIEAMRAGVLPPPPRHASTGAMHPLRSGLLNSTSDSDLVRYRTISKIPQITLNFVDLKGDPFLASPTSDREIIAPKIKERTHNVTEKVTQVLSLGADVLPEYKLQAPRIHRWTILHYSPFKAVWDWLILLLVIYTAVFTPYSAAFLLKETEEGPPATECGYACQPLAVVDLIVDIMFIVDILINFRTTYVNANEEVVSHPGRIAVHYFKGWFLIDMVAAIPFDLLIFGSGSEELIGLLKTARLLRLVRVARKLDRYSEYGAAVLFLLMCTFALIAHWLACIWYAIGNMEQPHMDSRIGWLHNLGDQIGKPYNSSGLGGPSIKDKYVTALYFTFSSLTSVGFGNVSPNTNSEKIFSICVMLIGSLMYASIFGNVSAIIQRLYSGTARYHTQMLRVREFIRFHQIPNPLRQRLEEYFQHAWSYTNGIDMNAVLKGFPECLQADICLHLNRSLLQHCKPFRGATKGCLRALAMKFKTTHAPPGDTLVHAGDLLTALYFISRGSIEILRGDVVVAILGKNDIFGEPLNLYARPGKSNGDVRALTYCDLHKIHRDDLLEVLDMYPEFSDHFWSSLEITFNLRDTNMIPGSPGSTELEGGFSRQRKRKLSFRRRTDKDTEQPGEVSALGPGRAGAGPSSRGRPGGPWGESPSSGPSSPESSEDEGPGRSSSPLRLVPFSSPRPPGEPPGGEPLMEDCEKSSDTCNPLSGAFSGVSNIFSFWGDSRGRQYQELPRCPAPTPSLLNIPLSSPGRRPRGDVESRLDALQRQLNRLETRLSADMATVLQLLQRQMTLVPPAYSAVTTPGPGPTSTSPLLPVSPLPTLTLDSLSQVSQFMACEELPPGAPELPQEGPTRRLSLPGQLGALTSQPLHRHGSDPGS

| SMILES | hERG current change (%, negative = inhibition) at 10uM [%] |
| --- | --- |
| O=C(NCC1CCCCC1)c1ccc([N+](=O)[O-])cc1 | -16 |
| CCN1CCN(c2ncnc3scc(-c4ccc(C)c(C)c4)c23)CC1 | -76.4 |
| Cc1nc2ccccn2c1C(=O)NCc1ccc2c(c1)OCO2 | -0.471 |
| CCOc1ccc(NC(=O)N2CCC(n3nnc4ccccc43)CC2)cc1 | -15.4 |
| Cn1c(CO)cnc1SCc1ccc(Cl)cc1 | 0.94 |
| CCC1=Nc2cc(C(=O)O)ccc2Sc2ccccc21 | 21.2 |
| O=C(NCCNC(=O)c1ccccc1F)c1ccco1.O=C(O)C(=O)O | 13.9 |
| CCN1CCCC1CNC(=O)c1ccc2c(c1)NC(=O)/C(=C\c1ccc(C)cc1)S2 (stereo not drawn) | -42.4 |
| COc1ccc(OC)c(NC(=O)NCCc2cccc(Cl)c2)c1 | 10.1 |
| O=C(NC(=S)NCCc1ccccn1)c1ccco1 | 17.4 |
| O=C(O)Cn1c2ccccc2c2ccccc21 | 30.5 |
| Cc1ccc(-c2c(C#N)c(N)n(-c3ccccc3)c(=O)c2C#N)cc1 | 20.3 |
| COc1ccc(Cn2c(C)nc3c(c(=O)c4ccccc4n3C)c2=O)cc1 | -44.5 |
| COCCCn1c(C(=O)NCCN2CCOCC2)cc2c(=O)n3cccc(C)c3nc21 | -9.21 |
| CCc1ccc(NC(=O)COC(=O)CCc2nc3cc(S(=O)(=O)N(CC)CC)ccc3n2C)cc1 | -60 |
| Cc1ccc(S(=O)(=O)NN2C(=O)/C(=C/c3ccc(C(=O)O)cc3)SC2=S)cc1 | 19.9 |
| O=C(CCC(=O)N1CCOc2ccc(Cl)cc21)NCCCN1CCN(Cc2ccccc2)CC1 | -73.2 |
| Cc1ccc(-c2nn(-c3ccc(F)cc3)cc2C(=O)NC2CCC(O)CC2)cc1 (stereo not drawn) | 14.4 |
| O=C(O)Cc1sc(Nc2ccc(F)cc2)nc1-c1cccs1 | 15.3 |
| Cc1ccccc1CN1C[C@@H]2C[C@@H](c3cn[nH]c3-c3ccc(F)cc3)N3CCC[C@@]23C1=O | -52.2 |
| CCOc1ccccc1NS(=O)(=O)c1csc(C(N)=O)c1 | 11.7 |
| Cc1ccc(C)c(Nc2ccc(C(=O)NCCc3ccccc3)cn2)c1 | -20.9 |
| O=C(Nc1cc(Cl)ccc1-n1cncn1)c1ccc(F)c(S(=O)(=O)N2CCOCC2)c1 | -44.6 |
| O=C(COC(=O)c1ccc2ncsc2c1)Nc1cccc(Cl)c1 | 2.07 |

| SMILES | hERG current change (%, negative = inhibition) at 10uM [%] |
| --- | --- |
| CCN(CC(=O)NCc1ccc(F)cc1)CC(O)COCc1cccc(OC)c1 (stereo not drawn) | -60.6 |
| CCOC(=O)N1CCC(NC(=O)CS(=O)Cc2nc(-c3ccc(Cl)cc3)oc2C)CC1 (stereo not drawn) | -47.4 |
| CN(C)S(=O)(=O)c1cccc(NC(=S)N(CCC#N)Cc2cccnc2)c1 | -7.37 |
| O=C(CN1CCCCCC1)NCCN1C(=O)S/C(=C\c2ccccc2Cl)C1=O | -9.34 |
| CC(/C=N\NC(=O)CN1CCN(Cc2ccccc2)CC1)=C\c1ccco1 | -53.6 |
| Cc1cc(C(=O)N2CCOCC2)ccc1[N+](=O)[O-] | 9.19 |
| Cc1cccc2c1-c1sc(C(=O)NCCCN3CCC(C)CC3)cc1CO2 | -77.6 |
| O=C(CSc1ccc2nnc(-c3cccnc3)n2n1)Nc1ccc(F)cc1 | -31.5 |
| CSCCC(NC(=O)c1ccccc1)C(=O)N(C)CC(=O)Nc1ccc(N2CCOCC2)cc1 (stereo not drawn) | 5.72 |
| CS(=O)(=O)N(Cc1ccc(C(=O)NN=C2CCCCCC2)cc1)c1ccccc1 | -7.08 |
| CCCOc1ccccc1N/C(N)=N/c1nc(C)cc(C)n1 | -85.8 |
| CC(C)c1ccc(-c2csc3ncnc(N4CCN(C)CC4)c23)cc1 | -21.6 |
| CCCCn1c(CN2CCN(CCO)CC2)nc2ccccc21 | -66 |
| COc1ccc(-n2c(Cc3cc(=O)[nH]c(=O)[nH]3)nnc2SCC(=O)Nc2cc(C(F)(F)F)ccc2Cl)cc1 | -3.73 |
| CCN1CCN(CCNC(=O)C2CCCN(Cc3nc(-c4cccc(Cl)c4)oc3C)C2)CC1 (stereo not drawn) | -6.73 |
| O=C(N/N=C/c1cccnc1)c1ccc2c(c1)OCCO2 | 8.1 |
| O=C(COc1ccc(-c2nnc(N3CCCCC3)c3ccccc23)cc1)N1CCCCC1 | -32.3 |
| COc1ccc(-c2csc(-c3cccnc3)n2)cc1C | -3.79 |
| CCOC(=O)C1CCCN(Cc2nc(N)nc(Nc3ccc(OC)cc3)n2)C1 (stereo not drawn) | -75.6 |
| COc1ccc(OC)c(NS(=O)(=O)c2cc(OC)ccc2OC)c1 | -2.14 |
| FC(F)(F)c1ccc(CNCCc2ccc3c(c2)OCO3)cc1.O=C(O)C(=O)O | -60.3 |
| Cc1ccc(S(=O)(=O)NCc2ccc(C(=O)NCCCN3CCC(Cc4ccccc4)CC3)cc2)cc1 | -80.6 |
| Cc1sc2nc(SCC(=O)N3CCN(CCO)CC3)n(-c3ccccc3)c(=O)c2c1C | -3.7 |
| Cc1cc(C)cc(OCc2ccc(C(=O)NC3CCOC3=O)o2)c1 (stereo not drawn) | 15.9 |

| SMILES | hERG current change (%, negative = inhibition) at 10uM [%] |
| --- | --- |
| Cl.O=C(CCN1CCCCC1)Nc1cccc(Cl)c1 | -35.9 |
| COCCN1CCCC(CNCc2cn(C)nc2-c2ccc(Oc3ccccc3)cc2)C1 (stereo not drawn) | -33.2 |
| CCN(CC)S(=O)(=O)c1ccc(NCc2ccccc2)nc1 | -11.3 |
| O=C(Nc1cccc(Cl)c1)c1ccc(NCC2CCCO2)c([N+](=O)[O-])c1 (stereo not drawn) | -2.53 |
| Cc1nc2cc(NC(=O)N3CCCC3)ccc2n1C | -1.21 |
| CN(Cc1ccccn1)Cc1nc(COc2ccccc2)no1 | -2.85 |
| C#CCOc1c(Cl)cc(/C=N/O)cc1OC | 4.04 |
| O=C(/C=C/c1ccccc1)N/C(=C\c1ccco1)C(=O)O | 19.6 |
| Cl.Cn1c2c(c3ccccc31)CCN1CCC[C@]21c1ccccc1 | -60.7 |
| O=C(CN1CCN(c2ccc(Cl)cc2[N+](=O)[O-])CC1)N1CCOCC1 | -33.6 |
| CC1(c2cccc(Br)c2)NC(=O)N(CC(=O)Nc2ccc3c(c2)OCO3)C1=O (stereo not drawn) | -12.5 |
| O=C(Nc1ccc(Br)cc1)C1CCN(C(=O)c2ccc(F)cc2)CC1 | -61.9 |
| Cc1ccc(S(=O)(=O)NCCC2(C(C)C)CCOC(C)(C)C2)cc1 (stereo not drawn) | -17.9 |
| COc1ccc(C(CC(=O)Nc2ccc(F)cc2)c2ccccc2)cc1 (stereo not drawn) | 9.13 |
| CC(=O)N/C(=C/c1ccc(Cl)cc1)C(=O)NCCc1c[nH]c2ccccc12 | -20.8 |
| CN(C1CCCC1)C1CCN(C(=S)Nc2cc(F)cc(F)c2)CC1 | -42 |
| O=C(CNC(=S)N(CCCN1CCOCC1)Cc1cccs1)NCc1ccc(Cl)cc1 | -67.7 |
| N=c1c(C(=O)NC2CCCC2)cc2c(=O)n3ccccc3nc2n1CCCN1CCOCC1 | -78.2 |
| COc1ccc(S(=O)(=O)N2CCOCC2)cc1C(=O)NCC(c1ccco1)N1CCCC1 (stereo not drawn) | 3 |
| CCOC(=O)N1CCN(S(=O)(=O)c2ccc(Br)s2)CC1 | -9.22 |
| Cc1nn(C(C)C(=O)Nc2sc3c(c2C#N)CCCC3)c(C)c1[N+](=O)[O-] (stereo not drawn) | 12.1 |
| CCOC(=O)C1(CCOc2ccccc2)CCN(Cc2ccc(O)c(Cl)c2)CC1 | -53 |
| Nc1scn[n+]1Cc1cccc2cccnc12.[Br-] | -11.1 |
| N#Cc1cc2c(N)c(C(=O)Nc3ccccc3)sc2nc1N | 8.83 |

| SMILES | hERG current change (%, negative = inhibition) at 10uM [%] |
| --- | --- |
| Cc1ccnc(NC(=O)Nc2cccc(F)c2)c1 | -4.23 |
| CCN1C(=O)c2ccccc2Sc2ccc(C(=O)NCCCN3CCOCC3)cc21 | -17.8 |
| Cc1ccc(NC(=O)[C@@H]2CCCN2C(=O)c2cccs2)cc1S(=O)(=O)N1CCCCC1 | -63.9 |
| COC(CNC(=O)C1CCC(CNS(=O)(=O)c2c(C)cc(C)cc2C)CC1)OC (stereo not drawn) | -26 |
| COc1ccc(S(=O)(=O)N2CCC(C(=O)N[C@@H](C)C(=O)NC3CCCC3)CC2)cc1 | 13.4 |
| C=C1C[C@H]2[C@@H]3C=C(C)C4=CC(=O)CC[C@]4(C)[C@H]3CC[C@]2(C)[C@@]1(OC(C)=O)C(C)=O | -21.2 |
| Cc1ccc(NC(=S)N(CCCN2CCOCC2)Cc2ccco2)cc1C | -31.9 |
| CCN(CC(=O)Nc1c(F)cccc1F)C(=O)CN1C(=O)NC2(CCCC2)C1=O | 22.5 |
| CCOC(=O)C1(Cc2cccc(OC)c2)CCN(C(C)CC(C)(C)O)CC1 (stereo not drawn) | -28.5 |
| Cc1csc(NC(=O)c2c(-c3c(F)cccc3Cl)noc2C)n1 | -10.9 |
| COc1ccc(C(CNC(=O)COc2ccc(F)cc2Br)N2CCCC2)cc1 (stereo not drawn) | -64.5 |
| CN(C)CCCn1c2c(c(SCC(=O)Nc3ccc4c(c3)OCO4)nc1=O)CCCC2 | -39.7 |
| CN1CCN(CC(=O)NN(Cc2ccccc2)c2ccccc2)CC1.O=C(O)C(=O)O | -14.2 |
| O=C(O)c1ccccc1C(=O)c1ccc(Oc2ccccc2)cc1 | 8.12 |
| CN1CCN(Cc2cccc(Oc3ccc(Cl)cc3)c2)CC1 | 1.98 |
| O=C(Cn1cc(SCc2cccc(Cl)c2)c2ccccc21)N1CCOCC1 | -33.1 |
| C=C1C(=O)O[C@@H]2C[C@@H](C)[C@@H]3C=CC(=O)[C@@]3(C)[C@@H](OC(=O)CC(=O)O[C@H]3[C@@H]4C(=C)C(=O)O[C@@H]4C[C@@H](C)[C@@H]4C=CC(=O)[C@]43C)[C@H]12 | -38.6 |
| O=C(Nc1ccccn1)C(F)(F)C(F)(F)C(F)(F)C(F)(F)C(=O)Nc1ccccn1 | -18 |
| COc1ccc(C(=O)OCn2nnc3ccccc3c2=O)cc1 | -10.4 |
| Cc1nccn1CC(O)COc1ccccc1 (stereo not drawn) | -0.412 |
| Cc1ccnc(NC(c2cccnc2)c2ccc3cccnc3c2O)c1 (stereo not drawn) | -22.5 |
